# Experimental data published in PubChem BioAssay (Tox21).
# Several values for one entry are separate records, joined by “and”; a condition that tells them apart may be missing. Equal entries are not always repeated. Inconclusive results are not listed. Where a call stands in place of a potency, no number is given. Activity calls are given as the source filed them. Calls follow the shape of the dose curve; as a rule, active = well fitted cell-killing curve with a large enough effect in the repeat runs; inconclusive = weak or mixed curves, or effect the other way; inactive = flat fitted curve, though single readings scatter.
# Experiment: cAMP Responsive Elements (CRE) small molecule agonists, cell-based qHTS assay: qHTS cell viability counter screen (AID 2060914); also: nearly all actives have a fitted effect of over 50% in size
# Conditions: CRE-bla HEK293T viability, CellTiter-Glo luminescence, 5 h; series mostly up to 92.4 µM
# How it was run: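 Cytotoxicity counter screen multiplexed with the CRE-bla reporter assay in HEK 293T cells: 3 h compound exposure at 37 °C, followed by CellTiter-Glo luminescence measured in the same wells.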
# Potency is read from the fitted curve at half-maximal effect.
row,Compound,Potency
1,CCC(C(N)=O)N1CCCC1=O (stereo not given),inactive
2,O=[N+]([O-])CCO,inactive
3,CC(Cc1ccc(OCC(=O)O)cc1)NCC(O)c1csc(C(F)(F)F)n1 (stereo not given),inactive
4,O=C(O)C1C(C(=O)O)C2(Cl)C(Cl)=C(Cl)C1(Cl)C2(Cl)Cl (stereo not given),inactive
5,Nc1ccc(-c2ccc(N)c(Cl)c2)cc1Cl,inactive
6,CCC(C)c1cccc(C(C)CC)c1O (stereo not given),inactive
7,Nc1nc(N)c(N)c(N)n1,inactive
8,COP(=O)(OC)O/C(=C/Cl)c1cc(Cl)c(Cl)cc1Cl,inactive
9,S=c1[nH]c2ccccc2[nH]1,inactive
10,c1ccc2c(c1)cc1ccc3cccc4ccc2c1c34,inactive
11,O=C(O)c1c(Cl)ccc2cc(Cl)cnc12,inactive
12,C[C@]12CC[C@H]3[C@@H](CCC4=CC(=O)CC[C@@]43C)[C@@H]1CC[C@@H]2O,inactive
13,CC(O)(CS(=O)(=O)c1ccc(F)cc1)C(=O)Nc1ccc(C#N)c(C(F)(F)F)c1 (stereo not given),inactive
14,C=C(C)[C@H]1CN[C@H](C(=O)O)[C@H]1CC(=O)O,inactive
15,COC1=CC(=O)O[C@@H](/C=C/c2ccc3c(c2)OCO3)C1,inactive
16,Oc1ccc2[nH]cc(CCCCN3CC=C(c4ccccc4)CC3)c2c1,inactive
17,CC(C)C(C)(N)C#N (stereo not given),inactive
18,CCOP(=S)(OCC)SCCSCC,inactive
19,CC1(C)CCC(Cc2ccc(Cl)cc2)C1(O)Cn1cncn1 (stereo not given),inactive
20,C[C@]12CC[C@H]3[C@@H](CCC4=CC(=O)CC[C@@]43C)[C@@H]1CC[C@@H]2C(=O)O,inactive

row,Compound,Potency
1,C[N+](C)(C)CCCl,inactive
2,O=C(O)COc1cc(Cl)c(Cl)cc1Cl,inactive
3,NCC(O)c1ccc(O)cc1 (stereo not given),inactive
4,ClCCBr,inactive
5,CCOP(=S)(NC(C)C)Oc1ccccc1C(=O)OC(C)C (stereo not given),inactive
6,CCCCOCC1CO1 (stereo not given),inactive
7,CCCCCCCCCCCCCCCC[n+]1ccccc1,47.9 µM (active) [middle of 4 runs]
8,C1CCC2CCCCC2C1 (stereo not given),inactive
9,CC1=C2C[C@H]3[C@@H](CC=C4C[C@@H](O)CC[C@@]43C)[C@@H]2CC[C@]12O[C@@H]1C[C@H](C)CN[C@H]1[C@H]2C,inactive
10,BrCCCBr,inactive
11,CC[C@H]1C[C@@H]2C[C@H]3c4[nH]c5ccc(OC)cc5c4CCN(C2)[C@@H]13,inactive
12,CC#Cc1cc(C)nc(Nc2ccccc2)n1,inactive
13,CCCCCCCC[N+](C)(CCCCCCCC)CCCCCCCC,19.3 µM (active) and 30.6 µM (active)
14,N=C(N)[Se],inactive
15,N#CCCCl,inactive
16,COc1nn(C(=O)NS(=O)(=O)c2ccccc2OC(F)(F)F)c(=O)n1C,inactive
17,Brc1ccccc1,inactive
18,N#CC(C#N)=NNc1cccc(Cl)c1,inactive
19,CCCCCCCCCCCCCC[P+](CCCCCC)(CCCCCC)CCCCCC (tested in a mixture with another compound),21.7 µM (active)
20,C[C@H]1C(=O)O[C@@H]2CCN3CC=C(COC(=O)[C@](C)(O)[C@]1(C)O)[C@H]23,inactive
